# Assay results as given in PubChem BioAssay AID893 (National Center for Advancing Translational Sciences (NCATS), 2007).
# Where “and” joins values, the source holds several entries; their conditions need not be identical. Equal values may be shown once. Screen size: about 75,000 compounds; about 5,700 (7.6%) were called active. Entries that show only a call come without a potency. Inconclusive results (about 7%) are left out. The sample as a whole holds a higher share of actives than the screen did. Unmarked numbers belong to inactive results. Calls come from the whole dose curve; as a rule, active = well fitted inhibition curve with a large enough effect; inconclusive = small, poorly fitted or top-dose-only effect; inactive = no such curve, though single readings can be large or run the other way.
# Biological target: 3-hydroxyacyl-CoA dehydrogenase type-2 (Homo sapiens) (UniProt Q99714)
# Assay: qHTS Assay for Inhibitors of HSD17B4, hydroxysteroid (17-beta) dehydrogenase 4;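 note: the protocol describes HADH2 (HSD17B10) and not the HSD17B4 of the title; nearly all actives have a fitted effect of over 70% in size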
# Details: recombinant HSD17B10, NADH fluorescence kinetic; series mostly up to 57.1 µM
# Summary of the method: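 His-tagged E. coli-expressed HADH2 at 20 nM in 100 mM Tris-HCl pH 9.0 with 0.01 % Tween-20, preincubated 15 min with compound at room temperature. Reaction with 1 mM NAD+ and 90 uM beta-hydroxybutyryl coenzyme A; NADH fluorescence (360/450 nm) read kinetically over 4 min, last minus first point.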
# Potency is the fitted concentration of half-maximal effect.
SMILES,Potency,"activity change, negative = inhibition"
CCOC(=O)c1cc(NC(=O)SCC(=O)O)c(C)nc1C,inactive,–
COc1ccc2nc(NC3=NCN(CC4CCCO4)CN3)nc(C)c2c1 (stereo not drawn),31.6 µM (active),–
O=C(c1cnccn1)N1CCC[C@@]2(CCN(Cc3ccncc3)C2)C1,inactive,–
COc1ccc(-c2nc(CS(=O)CC(=O)NCc3ccccn3)c(C)o2)cc1 (stereo not drawn),inactive,–
O=C(Cn1cc2c(n1)CCCCC2)NCCN1CCOCC1,inactive,–
CC1CCCC(N2CCN(C(=O)c3ccc(F)cc3)CC2)C1 (stereo not drawn),inactive,–
COc1ccc(OC)c(C(=O)c2coc3ccc(O)c(CN4CCOCC4)c23)c1,inactive,–
O=C(Nc1ncc2c(n1)CC(c1ccco1)CC2=O)c1ccc(Cl)cc1 (stereo not drawn),inactive,–
Cn1c(CNC(=O)C(C)(C)C)nc2ccccc21,inactive,–
CCCS(=O)(=O)N1CCN(C(=O)c2cccs2)CC1,inactive,–
CCC(=O)Nc1ccc(C(=O)Nc2ccc3c(c2)C(=O)N(CC2CCCO2)C3=O)cc1 (stereo not drawn),31.6 µM (active),–
C=CCSc1nc2c(c(=O)[nH]1)C(C(C)C)C(C#N)=C(N)O2 (stereo not drawn),inactive,–
COc1ccc(OC)c(C(=O)CSc2nnc(-c3cccs3)o2)c1,31.6 µM (active),–
CCC(C)NC(=O)C1CCC(=O)N1Cc1ccc(C)cc1 (stereo not drawn),inactive,–
CCOC(=O)c1cn(CC(=O)Nc2ccc(C(C)C)cc2)nn1,inactive,–
CC(C)(C)NCC[C@@H](O)c1cc(C(F)(F)F)nc2c(C(F)(F)F)cccc12,–,3.93% [at 11.4 µM]
COC(=O)[C@@H]1C[C@@]2(O)[C@H](O)[C@H](O)[C@H](O)C[C@H]2N1Cc1ccc(C)s1,inactive,–
COc1cccc(-n2cc3c(c2-c2ccccc2)c(=O)n(C)c(=O)n3C)c1,inactive,–
C[C@@H](c1ccccc1)N1C(=O)[C@H]2[C@H]3[C@H](O)[C@H](O)C/C(=N/OC[C@@H](O)COCc4ccco4)[C@@H]3CC[C@@H]2C1=O,–,1.97% [at 11.4 µM]
COc1cc2nc(N3CCN(C(=O)[C@@H]4CCCO4)CC3)nc(N)c2cc1OC,12.6 µM (active),–
N#CCC(=O)NC(=O)NCC1CC1,inactive,–
COC(=O)c1ccccc1NC(=O)Cn1nc(C(F)(F)F)c2c1CCC2,inactive,–
O=C(O)c1ccc(NC(=O)C2CCCCC2)cc1,inactive,–
CCOC(=O)c1cc2n(c1N)-c1ccccc1C2=O,inactive,–
COC(=O)C1C(=O)CC(C)(O)C(C(=O)OC)C1c1ccc2c(c1)OCO2 (stereo not drawn),inactive,–

SMILES,Potency,"activity change, negative = inhibition"
COc1cccc(OC)c1C(=O)Nc1nnc(C(C)C)s1,inactive,–
CCOc1ccccc1NC(=O)C1CCC(CNc2c(N3CCOCC3)c(=O)c2=O)CC1 (stereo not drawn),inactive,–
C=C1C([C@@]2(C)C(OC(C)=O)CC(=O)O[C@@](C)(COC(C)=O)C2CC(=O)OC)C(OC=O)C(OC(=O)C(O)C(C)CC)[C@]2(C)C(c3ccoc3)CC(=O)C12O (stereo partly drawn),inactive,–
COc1ccc2[nH]cc(CCNc3ncnc4ccc(-c5ccccc5CN(C)C)cc34)c2c1,inactive,–
COCCNC(=O)COc1ccc(C)c(C)c1,inactive,–
FC(F)(F)c1cc(-c2ccco2)nc(N2CCOCC2)n1,inactive,–
COc1cccc(-c2nc3cc(C)ccc3o2)c1,25.1 µM (active),–
O=C(c1ccco1)N1CCN(c2cccc(Cl)c2)CC1,inactive,–
CC(=O)Oc1ccc2c(C)c(CC(C)O)c(=O)oc2c1 (stereo not drawn),2 µM (active),–
O=C(Nc1cccc(NC(=O)N2CCN(c3ccccc3)CC2)c1)N1CCN(c2ccccc2)CC1,inactive,–
O=C(CCC(=O)c1cccs1)NCc1ccccc1,inactive,–
COc1ccc(C(CC(=O)O)NC(=O)Cc2ccccc2)cc1 (stereo not drawn),inactive,–
CN(CCOc1ccc(CC2SC(=O)NC2=O)cc1)c1ccccn1 (stereo not drawn),31.6 µM (active),–
CC(=O)N(Cc1cccs1)C1CCOC(C)(C)C1 (stereo not drawn),inactive,–
CCOCCCNC(=O)c1c[nH]c2cc(C)ccc2c1=O,inactive,–
FC(F)(F)c1nnc2sc(-c3ccco3)nn12,inactive,–
CN1CCN(Cc2nc3c(c(=O)n(C)c(=O)n3C)n2Cc2cccc3ccccc23)CC1,inactive,–
CCCCCCCCCCCC(=O)O,inactive,–
CN(C)c1ncc2nc(-c3ccc(F)cc3)c(=O)n(Cc3ccc(F)cc3)c2n1,3.98 µM (active),–
CCOC(=O)c1cc2ccccc2nc1C,inactive,–
Cc1ccccc1NC(=O)NCc1ccco1,inactive,–
O=C(Nc1ccccc1N1CCCCC1)c1cccc(F)c1,inactive,–
CCCC(NS(=O)(=O)c1ccc(OC)cc1)C(=O)O (stereo not drawn),inactive,–
Cn1c(=O)n2n(c1=O)[C@H]1[C@H](O)[C@H]3O[C@H]3C(=O)[C@H]1CC2,–,-7.54% [at 11.4 µM]
Cc1ccc(SCCN2C(=O)NC(C)(C)C2=O)cc1,inactive,–

SMILES,Potency,"activity change, negative = inhibition"
c1ccc(-c2[nH]ncc2-c2nc3ccccc3[nH]2)cc1,12.6 µM (active),–
O=C(N1CCOCC1)N(Cc1ccccc1)c1ccccn1,inactive,–
NCC(=O)[C@@H](O)[C@H](O)[C@H](O)CO,–,0.448% [at 11.4 µM]
O=c1cnc2cnc(Nc3ccccc3)nc2n1Cc1ccc(F)cc1,inactive,–
COCCn1c(C)cc(C(=O)CSc2ncnc3sc4c(c23)CCC4)c1C,inactive,–
Fc1ccccc1OCCSc1nc2ccccc2o1,inactive,–
C=CC(=C)CCC=C(C)C,inactive,–
CC1=C(/C=C/C(C)=C/C=C/C(C)=C/C=C/C=C(C)/C=C/C=C(C)/C=C/C2=C(C)CCCC2(C)C)C(C)(C)CCC1,inactive,–
Cc1occc1C(=O)Nc1nnc(-c2ccncc2)s1,31.6 µM (active),–
O=C(COC(=O)CCC(=O)c1cccs1)NCc1ccco1,25.1 µM (active),–
Cc1nc2ccc(S(=O)(=O)NC(C(=O)N3CCCCCC3)C(C)C)cc2s1 (stereo not drawn),inactive,–
O=C(CSc1nnc(-c2ccccn2)n1-c1ccccc1)Nc1ccc2c(c1)OCO2,inactive,–
CCc1nc(Nc2ccc3nccnc3c2)c2oc3ccccc3c2n1,12.6 µM (active),–
C=CCn1c(COc2ccccc2C)nnc1SCC(=O)O,inactive,–
C=C(C)C1CC=C(C)C(O)C1 (stereo not drawn),inactive,–
COc1ccc(Br)c2c1C[C@H](C(=O)O)CC2,–,7.09% [at 11.4 µM]
c1ccc(CCN2CCN=C2Cc2ccccc2)cc1,–,7.62% [at 11.4 µM]
CC(C)(C)c1ccc(OC2C=CC(C#Cc3ccccc3)OC2CO)cc1 (stereo not drawn),–,-6.55% [at 11.4 µM]
C=C[C@](C)(O)CCC1C(=C)CCC2[C@@](C)(CO)CCC[C@@]12C (stereo partly drawn),inactive,–
COc1c(C(C)C)oc2cc3oc(=O)ccc3cc12,inactive,–
O=C(O)c1nn(-c2ccc(Cl)cc2)c2c1C(=O)c1ccccc1C2=O,–,-2.81% [at 11.4 µM]
O=C(Nc1ccncc1)c1c(F)cccc1F,inactive,–
C#CC(C)(C)NC(=O)CSc1nc2c(c(=O)n(C)c(=O)n2C)n1CCCC,inactive,–
Clc1ccc(C2[C@H]3CN(CC4CCCCC4)[C@H](c4ccccc4)C34CC2(c2cccnc2)C4)cn1 (stereo partly drawn),inactive,–
O=C(COC(=O)C12CC3CC(CC(C3)C1)C2)NCc1ccco1,inactive,–

SMILES,Potency,"activity change, negative = inhibition"
c1cncc(-c2nc(N3CCNCC3)c3ccccc3n2)c1,inactive,–
CCOC(=O)N1CCN(C(=O)c2cn(C)c3ccc(S(=O)(=O)N4CCCC4)cc3c2=O)CC1,inactive,–
O=C(CN1C(=O)CCS(=O)(=O)c2ccccc21)NCc1ccc(F)cc1,inactive,–
CCn1cc(C(=O)NC2CCCCCC2)c(=O)c2cc(S(=O)(=O)N3CCCCC3)ccc21,inactive,–
Cn1c(=O)c2c(nc(CN3CCOCC3)n2Cc2ccccc2)n(C)c1=O,inactive,–
COc1ccc(C(=O)N2CCC(C(=O)Nc3cccc(C)c3)CC2)cc1OC,inactive,–
c1ccc(CSCCc2ccncc2)cc1,–,1.7% [at 11.4 µM]
COCCNC(=O)C(c1ccc(C)o1)N(Cc1ccccc1)C(=O)Cn1nnc2ccccc21 (stereo not drawn),inactive,–
COC(=O)[C@@]1(Cc2ccc(F)cc2)[C@@H]2[C@@H](CC(=O)[C@H]2CC(=O)C(=O)N2CCCC2)CN1C(=O)c1ccccc1,inactive,–
O=C(O)c1ccc(NC(=O)c2cccs2)cc1,inactive,–
CCC(=O)Oc1cccc(C(=O)Nc2ccc(-c3nnc(-c4ccco4)o3)cc2)c1,20 µM (active),–
COc1ccc(OC)c(S(=O)(=O)Nc2ccccc2F)c1,inactive,–
CC(NC(=O)c1ccc(Cl)cc1)C(=O)N1CCCCC1 (stereo not drawn),inactive,–
COCC(=O)Nc1nnc(COc2ccccc2)s1,inactive,–
O=C(CC1Nc2ccccc2NC1=O)Nc1ccccc1 (stereo not drawn),25.1 µM (active),–
C/C(CCN1CCc2nc(-c3ccccc3)c(-c3ccccc3)cc2C1)=N\O[C@@H](C)c1cn([C@@H]2COC[C@@H]2O)nn1,–,2.35% [at 11.4 µM]
CCc1ccc(NC(=O)CSc2nnc(-c3cnccn3)n2Cc2ccco2)cc1,inactive,–
COc1ccc2[nH]cc(CCNc3ncnc4ccc(-c5ccc(C(=O)N(C)C)cc5)cc34)c2c1,inactive,–
Cc1ccc(OCc2nc(C#N)c(N3CCCC3)o2)cc1,inactive,–
CO[C@@H]1COC(=O)C/C=C\[C@H](C)[C@@H](NS(=O)(=O)c2ccc(C)cc2)COC(=O)C/C=C\[C@@H]1C,–,2.45% [at 11.4 µM] and 8.54% [at 11.4 µM]
Cc1cc(C)cc(N)c1,inactive,–
Cc1ccnc(-n2sc3ccccc3c2=O)n1,3.16 µM (active),–
O=C(Nc1nc(-c2ccncc2)cs1)C1COc2ccccc2O1 (stereo not drawn),31.6 µM (active),–
